The values that follow come from PubChem BioAssay.

The source made the active and inactive calls. Unless noted, no rule for the calls is given here.

For experiment [1], the system named is Wnt5a (protein binding on small-molecule microarray). Nature of the experiment: small molecules binding Wnt5a protein – biophysical, small-molecule microarray, 635/667 nm fluorescence, primary screen (AID 1142).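 Also: fluorescence read at 667 nm with signal to noise per printed feature.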 The conditions noted are these: 635 nm fluorescence, higher = more signal.
A short description of experiment [2]: ATP-based viability of Huh7 replicon cells – cell-based, CellTiter-Glo luminescence, basal, 48 h, cytotoxicity control for HCV replication inhibitor project, primary screen (AID 1143).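 Also: Huh7 hepatoma cells carrying a hepatitis C replication reporter with no stimulus; test concentration not given here.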 The conditions noted are these: higher = more signal, called active from +8 up or from −8 down. (In general: In antiviral work, replicon cells carry a viral genome segment that copies itself.)

A short description of experiment [3]: Pseudomonas biofilm growth suppression – PAO1 strain, BacTiter-Glo luminescence, LB-PBS, primary screen (AID 1144). Particulars: P. aeruginosa PAO1 biofilm, 12 h, higher = more signal.
Experiment [4] can be described thus: basal CRE-LacZ reporter activity in PC12 – cell-based, unstimulated, primary screen (AID 1145). Particulars: no forskolin, luminescence, 4.5 h, higher = more signal, called active from +8 up or from −8 down.
Experiment [5] is described as follows: forskolin-driven CRE-LacZ activity in PC12 – cell-based, CRE-LacZ reporter, forskolin-stimulated, primary screen (AID 1146).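 Also: PC12 cells with 6xCRE LacZ reporter stimulated by forskolin 10 µM; beta-galactosidase reporter signal reflecting CREB driven transcription.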 The conditions noted are these: luminescence, 4.5 h, higher = more signal, called active from +8 up or from −8 down.
For experiment [6], the target named is Streptavidin (Streptomyces avidinii) (UniProt P22629). Nature of the experiment: compounds binding control protein streptavidin – biophysical, small-molecule microarray, 635/667 nm fluorescence, artefact control for SMM compound annotation, primary screen (AID 1147).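 Also: signal reflects streptavidin binding to arrayed compounds as a control protein.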 The conditions noted are these: higher = more signal.
Experiment [7] can be described thus: probe aInhba binding on compound microarray – biochemical, small-molecule microarray, 635/667 nm fluorescence, primary screen (AID 1148).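 Also: score merges 667nm spot fluorescence with signal-to-noise for antibody binding to printed compounds.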 The conditions noted are these: higher = more signal.
In experiment [8] the target is Torsin-1A (Homo sapiens) (UniProt O14656). Description: TOR1A wild-type binding on microarray – cell lysate, small-molecule microarray, lysate, 635/667 nm, primary screen (AID 1149). The conditions noted are these: COS7 hTOR1A-WT lysate, 635 nm fluorescence, higher = more signal.
Experiment [9] has the same target. Description: torsin A mutant lysate binding on microarrays – cell lysate, small-molecule microarray, COS7 lysate, 635/667 nm fluorescence, primary screen (AID 1150).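 Also: score pools 667 nm emission and signal to noise measuring lysate protein binding.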 Particulars: COS7 hTOR1A mutant lysate, 635 nm fluorescence, higher = more signal.
Experiment [10] concerns Sonic hedgehog protein (Shh). Nature of the experiment: Sonic hedgehog microarray binding compounds – biochemical, small-molecule microarray, 635/667 nm fluorescence, primary screen (AID 1151).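 Also: Shh protein binding to compounds spotted on small-molecule microarray slides; score combines spot fluorescence intensity with signal-to-noise across triplicate slides.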 The conditions noted are these: 635 nm fluorescence, higher = more signal.

Streptavidin (Streptomyces avidinii), sequence (P22629 whole entry, looked up): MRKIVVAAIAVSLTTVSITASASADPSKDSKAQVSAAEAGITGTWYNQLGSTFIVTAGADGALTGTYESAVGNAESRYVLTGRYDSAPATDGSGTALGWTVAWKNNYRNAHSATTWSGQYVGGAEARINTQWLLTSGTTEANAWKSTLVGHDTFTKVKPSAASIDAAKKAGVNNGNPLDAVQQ
Torsin-1A (Homo sapiens), sequence (O14656 whole entry, looked up): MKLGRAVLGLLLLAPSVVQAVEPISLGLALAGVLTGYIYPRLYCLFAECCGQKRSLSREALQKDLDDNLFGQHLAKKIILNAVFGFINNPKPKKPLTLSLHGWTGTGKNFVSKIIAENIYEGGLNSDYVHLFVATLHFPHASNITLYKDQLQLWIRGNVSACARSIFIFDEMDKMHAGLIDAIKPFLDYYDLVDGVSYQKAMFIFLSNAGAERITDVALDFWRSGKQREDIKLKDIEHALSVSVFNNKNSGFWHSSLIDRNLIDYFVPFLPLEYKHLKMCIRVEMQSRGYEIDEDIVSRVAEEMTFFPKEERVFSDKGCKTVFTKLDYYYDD

Regarding `COCCCNC(=O)[C@@]1(CCS(=O)(=O)c2ccccc2)N=C(c2ccc(OCCCO)cc2)O[C@H]1c1ccccc1N=[N+]=[N-]`, the composite z-score came out at 1.04 in [1]; 0.985 in [6]; 0.467 in experiment [7]; 0.765 with Torsin-1A (Homo sapiens) [8]; 1.49 with Torsin-1A (Homo sapiens) [9]; 1.72 in experiment [10]. The z-score was -5.54 (inactive) in [2], -0.372 (inactive) in experiment [3], 0.0451 (inactive) in [4] and -1.15 (inactive) in [5].
Regarding `COc1ccccc1CN1C(=O)c2ccccc2[C@@H](C(=O)NCc2ccccc2)[C@@H]1c1ccc(CO)cc1`, the composite z-score in experiment [1] was -0.13; in [6] it was -0.515; in experiment [7], -0.176; in the experiment with Torsin-1A (Homo sapiens) [8], 0.408; with Torsin-1A (Homo sapiens) [9] it was 0.48; in experiment [10], 0.496. Further, the z-score in experiment [2] was -0.107 (inactive); in experiment [3], 1.29 (inactive); in experiment [4], 0.648 (inactive); in experiment [5] it was -1.35 (inactive).
As to `CN1C(=O)C2C=CC(C(O)c3c(F)cccc3Cl)N(NC(=O)OC(C)(C)C)C2C1=O` (stereo not given), the composite z-score in [1] is 0.213; in [6], 1.18; in experiment [7] it was 0.181; with Torsin-1A (Homo sapiens) [8], 0.622; in the experiment with Torsin-1A (Homo sapiens) [9] it was 0.591; in experiment [10], -0.0049. The z-score was 0.736 (inactive) in experiment [2], 0.232 (inactive) in [3], 0.622 (inactive) in experiment [4] and 0.947 (inactive) in experiment [5].
Consider `COc1ccc(NN2C(C(O)c3ccc(N(C)C)cc3)C=CC3C(=O)N(C4CCCCC4)C(=O)C32)cc1` (stereo not given), for which the composite z-score in experiment [1] is 0.66; in [6], 1.46; in experiment [7], 0.346; with Torsin-1A (Homo sapiens) [8], 0.0944; with Torsin-1A (Homo sapiens) [9], 1.11; in experiment [10] it was 0.0202. In addition, the z-score was -0.759 (inactive) in experiment [2], -0.805 (inactive) in experiment [3], -0.583 (inactive) in experiment [4] and -0.249 (inactive) in experiment [5].
Turning to `CC(C)[Si](C#CCCCC#N)(Oc1ccccc1Br)C(C)C`, the composite z-score is 0.0696 in experiment [1]; 0.525 in experiment [6]; -0.15 in experiment [7]; 0.42 with Torsin-1A (Homo sapiens) [8]; 0.222 in the experiment with Torsin-1A (Homo sapiens) [9]; 0.544 in [10]. Further, the z-score in experiment [2] was -0.0761 (inactive); in experiment [3] it was 0.0648 (inactive); in experiment [4], -0.519 (inactive); in [5] it was -0.0887 (inactive).
`COCCOC(=O)N1C(=O)[C@@]2(c3cc(C#CCCO)ccc31)[C@H](c1ccc(O)cc1)N1[C@H](c3ccccc3)[C@H](c3ccccc3)OC(=O)[C@H]1[C@@H]2C(=O)N1CCN(c2ncccn2)CC1`: the composite z-score in experiment [1] stood at 0.449; in experiment [6] it was 0.842; in [7], 1.62; with Torsin-1A (Homo sapiens) [8], 0.852; with Torsin-1A (Homo sapiens) [9], 0.606; in [10], 1.53. Also, the z-score is -1.97 (inactive) in experiment [2], -0.185 (inactive) in [3], -0.459 (inactive) in experiment [4] and 0.648 (inactive) in experiment [5].
With `COc1ccc(C(O)C2C=CC3C(=O)N(C)C(=O)C3N2NC(=O)OC(C)(C)C)c2ccccc12` (stereo not given), the composite z-score was 0.364 in experiment [1]; 1.13 in experiment [6]; -0.137 in [7]; 0.177 in the experiment with Torsin-1A (Homo sapiens) [8]; 0.644 with Torsin-1A (Homo sapiens) [9]; -0.416 in experiment [10]. For the same compound, the z-score in [2] was -0.144 (inactive); in experiment [3], -0.0855 (inactive); in [4] it was 1.58 (inactive); in [5], -0.0415 (inactive).
Take `CS(=O)(=O)CCOC(=O)C1=CC(CCCO)=CC(C2CC2)N(Cc2cc3c(cc2Br)OCO3)C=C1C(=O)OCCS(C)(=O)=O` (stereo not given): the composite z-score in experiment [1] was 0.0339; in [6] it was 0.635; in experiment [7], -0.0695; with Torsin-1A (Homo sapiens) [8], 0.913; with Torsin-1A (Homo sapiens) [9] it was 1.03; in experiment [10] it was 0.358. Also, the z-score is -0.737 (inactive) in experiment [2], -0.453 (inactive) in experiment [3], -0.0424 (inactive) in experiment [4] and 0.926 (inactive) in experiment [5].
Regarding `CC(C)OC(=O)C=C1C[C@@H](c2cccc(Cl)c2)O[C@@H](c2cccc(Cl)c2)O1`, the composite z-score is -0.0889 in experiment [1]; 0.776 in experiment [6]; 0.0956 in experiment [7]; 0.686 with Torsin-1A (Homo sapiens) [8]; -0.365 with Torsin-1A (Homo sapiens) [9]; -1.16 in [10]. For the same compound, the z-score in experiment [2] was -0.0636 (inactive); in experiment [3] it was -0.179 (inactive); in experiment [4], 0.192 (inactive); in experiment [5], 1.03 (inactive).
Regarding `C=CCN1Cc2ccccc2[C@@H]2OC(c3ccc(OCCCO)cc3)=N[C@]2(CCS(=O)(=O)c2ccccc2)C1=O`, the composite z-score stood at 1.02 in experiment [1]; 0.316 in [6]; 0.122 in experiment [7]; 0.625 with Torsin-1A (Homo sapiens) [8]; 0.969 in the experiment with Torsin-1A (Homo sapiens) [9]; 1.77 in experiment [10]. Further, the z-score in [2] is -2.93 (inactive); in [3], -0.491 (inactive); in [4], 2.65 (inactive); in experiment [5], -0.821 (inactive).
In the case of `O=C1C[C@@](C(=O)NCc2ccccc2)(c2ccc([N+](=O)[O-])cc2)[C@@H](c2ccc(CO)cc2)N1CC12CC3CC(CC(C3)C1)C2`, the composite z-score is 0.38 in [1]; -0.243 in experiment [6]; -0.189 in experiment [7]; 0.352 in the experiment with Torsin-1A (Homo sapiens) [8]; 0.368 in the experiment with Torsin-1A (Homo sapiens) [9]; 1.99 in experiment [10]. Moreover, the z-score in [2] was -4.73 (inactive); in experiment [3], 0.657 (inactive); in experiment [4], 0.674 (inactive); in experiment [5], -0.841 (inactive).
`COc1cc(OC)c(C(O)C2C=CC3C(=O)NC(=O)C3N2Nc2ccccn2)cc1Br` (stereo not given): the composite z-score was 0.364 in experiment [1]; -0.118 in experiment [6]; -0.0791 in experiment [7]; -0.105 with Torsin-1A (Homo sapiens) [8]; 0.197 with Torsin-1A (Homo sapiens) [9]; 0.754 in experiment [10]. For the same compound, the z-score was 0.996 (inactive) in experiment [2], -0.874 (inactive) in experiment [3], -0.326 (inactive) in experiment [4] and -0.527 (inactive) in experiment [5].
Consider `Cc1ccc(S[C@]2(C(=O)O)CC(=O)N(C(C)C)[C@@H]2c2ccc(CO)cc2)cc1`, for which the composite z-score in experiment [1] is -0.201; in [6], -0.186; in experiment [7], -0.147; with Torsin-1A (Homo sapiens) [8], -0.366; with Torsin-1A (Homo sapiens) [9], 1.12; in experiment [10], -0.317. The z-score in [2] was -2.62 (inactive); in experiment [3], -2.2 (inactive); in experiment [4], -0.206 (inactive); in experiment [5], -0.244 (inactive).
On to `OCC1C=C(/C=C/c2ccccc2)CN1Cc1ccccc1Br` (stereo not given), for which the composite z-score was 0.307 in [1]; 0.828 in experiment [6]; 0.126 in [7]; -0.205 in the experiment with Torsin-1A (Homo sapiens) [8]; 0.818 with Torsin-1A (Homo sapiens) [9]; 1.39 in [10]. Also, the z-score in [2] was -2.1 (inactive); in experiment [3], 0.0784 (inactive); in [4] it was 0.856 (inactive); in experiment [5], -0.181 (inactive).
